# Reference: PubChem BioAssay (EPA / NIEHS)
# The source made the active and inactive calls. The calls were made as follows: active = hit-call score of the fitted dose curve at least 0.9, where 1 is the maximum; inactive = score below 0.9. Peptide text beside a SMILES is read from it.
# Legend:
# [1] = ATG_GRE_CIS: Attagene CIS-FACTORIAL HepG2 Assay for human Glucocorticoid Response Elements (GRE) (AID 2282947); conditions: HepG2 GRE cis-reporter, Attagene multiplex mRNA; actives raise or lower the signal
# Method in brief: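 Read-out: fluorescent reporter-transcript fragments separated by capillary electrophoresis after RT-PCR. Transiently transfected HepG2 cells carrying cis-element-driven reporter units were dosed for 24 h; gain or loss of signal fitted against DMSO control.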
# [2] = ATG_ISRE_CIS: Attagene CIS-FACTORIAL HepG2 Assay for human Interferon Regulatory Factor 1 (IRF1) binding to an Interferon-Stimulated Response Element (ISRE) (AID 2282948); conditions: HepG2 ISRE cis-reporter (Attagene), mRNA transcription readout; actives raise or lower the signal
# Method in brief: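 Multiplexed mRNA reporter readout in human liver HepG2 cells: cis-element-driven reporters transfected, compound added for 24 h, transcripts amplified, fluorescently labelled and sized by capillary electrophoresis; curve fitting bidirectional against DMSO.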
# [3] = ATG_M_32_CIS: Attagene CIS-FACTORIAL HepG2 Assay for M32 Transcription Factor (Internal Marker) (AID 2282949); conditions: HepG2 Attagene cis-factorial M32 reporter, mRNA; actives raise or lower the signal;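 also: background control marker of the multiplexed CIS panel rather than a real target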
# Method in brief: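 Using DMSO as baseline, bidirectional curve fits were applied to reporter mRNA signals. These came from transiently transfected HepG2 cells exposed for 24 h, with RNA analysed by RT-PCR, FAM primer extension, HpaI digestion and CE.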
# [4] = ATG_M_06_CIS: Attagene CIS-FACTORIAL HepG2 Assay for M06 Transcription Factor (Internal Marker) (AID 2282950); conditions: HepG2 Attagene CIS-FACTORIAL M06 internal marker reporter; actives raise or lower the signal
# Method in brief: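 One of many multiplexed endpoints: HepG2 reporter mRNA after 24 h dosing, detected by RT-PCR and capillary electrophoresis fluorescence; gain or loss of signal analysed against DMSO.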
# [5] = biological target: Hypoxia-inducible factor 1-alpha (Homo sapiens) (UniProt Q16665); experiment: ATG_HIF1a_CIS: Attagene CIS-FACTORIAL HepG2 Assay for human Hypoxia Inducible Factor 1 (HIF1A) (AID 2282951); conditions: HepG2 Attagene cis-factorial HIF1a reporter transcription; actives raise or lower the signal
# Method in brief: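 HepG2 cells transiently transfected with multiple cis-regulated reporter transcription units measure endogenous transcription factor activity. After 24 h exposure, reporter mRNA is quantified by RT-PCR with 6-FAM labelling, HpaI digestion and capillary electrophoresis. Bidirectional fitting against DMSO.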
# [6] = biological target: Heat shock factor protein 1 (Homo sapiens) (UniProt Q00613); experiment: ATG_HSE_CIS: Attagene CIS-FACTORIAL HepG2 Assay for human Heat Shock Transcription Factor 1 (HSE) (AID 2282953); conditions: HepG2 HSE cis-reporter, Attagene RNA transcription; actives raise or lower the signal
# Method in brief: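 Using HepG2 with transfected cis-driven reporter constructs, compound effects on endogenous factor activity are scored as reporter mRNA change at 24 h. Detection: RT-PCR, HpaI digestion, capillary electrophoresis; bidirectional fitting to DMSO.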
# [7] = ATG_MRE_CIS: Attagene CIS-FACTORIAL HepG2 Assay for human Metal Responsive Element (MRE) (AID 2282954); conditions: HepG2 MRE cis-reporter transcription, Attagene multiplex; actives raise or lower the signal
# Method in brief: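 RT-PCR/capillary electrophoresis readout of reporter mRNA, 24 h post-dosing, in HepG2 cells transfected with multiplexed cis-regulated reporter constructs. Gain or loss of signal fitted bidirectionally against DMSO baseline.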
# [8] = ATG_PBREM_CIS: Attagene CIS-FACTORIAL HepG2 Assay for human Phenobarbital-responsive Enhancer Module (PBREM) (AID 2282955); conditions: HepG2 PBREM cis-reporter, Attagene multiplexed transcription; actives raise or lower the signal
# Method in brief: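 HepG2 cells transiently transfected with multiple cis-regulated reporter units measure endogenous transcription factor activity; 24 h compound exposure. Reporter mRNA quantified by RT-PCR, fluorescent labelling, HpaI digestion and capillary electrophoresis; bidirectional fit versus DMSO.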
# [9] = ATG_PXRE_CIS: Attagene CIS-FACTORIAL HepG2 Assay for human Pregnane X Receptor Element (PXRE) (AID 2282957); conditions: HepG2 Attagene CIS-FACTORIAL PXRE reporter, mRNA; actives raise or lower the signal
# Method in brief: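 Using HepG2 transfected with multiple reporter transcription units, endogenous factor-driven transcription was scored as reporter mRNA after 24 h exposure.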
# [10] = ATG_RORE_CIS: Attagene CIS-FACTORIAL HepG2 Assay for human RAR-related Orphan Receptor Element (RORE) (AID 2282959); conditions: HepG2 Attagene cis-factorial RORE reporter, mRNA; actives raise or lower the signal
# Method in brief: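 HepG2 cells carrying transiently transfected cis-regulated reporter units; RORE-driven reporter mRNA quantified 24 h post-dosing by RT-PCR, 6-FAM primer extension, HpaI digestion and capillary electrophoresis. Bidirectional fit versus DMSO.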
# [11] = ATG_Sox_CIS: Attagene CIS-FACTORIAL HepG2 Assay for human SRY-box transcription factor (SOX) (AID 2282960); conditions: HepG2 Attagene cis-factorial SOX reporter, mRNA; actives raise or lower the signal
# Method in brief: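 HepG2 cells transiently transfected with multiple cis-regulated reporter units, then dosed for 24 h. Reporter mRNA quantified by RT-PCR, fluorescent labelling, HpaI digestion and capillary electrophoresis; bidirectional fit versus DMSO.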
# [12] = biological target: Transcription factor Sp1 (Homo sapiens) (UniProt P08047); experiment: ATG_Sp1_CIS: Attagene CIS-FACTORIAL HepG2 Assay for human Specificity Protein 1 (Sp1) (AID 2282961); conditions: HepG2 Sp1 cis-reporter transcription, actives raise or lower the signal
# Method in brief: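 HepG2 cells transiently transfected with multiplexed cis-regulated reporter constructs, chemical exposure 24 h. Reporter mRNA quantified by RT-PCR with capillary electrophoresis; bidirectional fit relative to DMSO.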
# [13] = ATG_SREBP_CIS: Attagene CIS-FACTORIAL HepG2 Assay for human Sterol Regulatory Element Binding (SREBP) (AID 2282962); conditions: HepG2 Attagene cis-factorial SREBP reporter, mRNA; actives raise or lower the signal
# Method in brief: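 Endogenous factor activity is measured in HepG2 through multiplexed reporter units under cis-element control. Following a 24 h incubation, reporter transcripts are reverse-transcribed, PCR-amplified and sized by capillary electrophoresis; activity is fitted in both directions relative to DMSO.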
# [14] = biological target: Signal transducer and activator of transcription 3 (Homo sapiens) (UniProt P40763); experiment: ATG_STAT3_CIS: Attagene CIS-FACTORIAL HepG2 Assay for human Signal Transducer and Activator of Transcription 3 (STAT3) (AID 2282963); conditions: HepG2, Attagene cis-factorial STAT3 reporter transcription; actives raise or lower the signal
# Method in brief: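 Readout: fluorescent reporter mRNA fragments resolved by capillary electrophoresis. Setup: HepG2 transfected with MRTUs reporting endogenous transcription-factor activity, dosed 24 h. Gain or loss of signal fitted bidirectionally against DMSO control.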
# [15] = ATG_TA_CIS: Attagene CIS-FACTORIAL HepG2 Assay for human TA Basal Promoter (AID 2282964); conditions: HepG2 Attagene CIS-factorial TA basal promoter reporter; actives raise or lower the signal
# Method in brief: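 Transient MRTU transfection of HepG2 preceded 24 h compound exposure. Reporter mRNA levels were then read by RT-PCR with capillary electrophoresis, and this background-control endpoint was fitted bidirectionally to DMSO.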
# [16] = biological target: Hepatocyte nuclear factor 6 (Homo sapiens) (UniProt Q9UBC0); experiment: ATG_HNF6_CIS: Attagene CIS-FACTORIAL HepG2 Assay for human Hepatocyte Nuclear Factor 6 (HNF6) (AID 2282952); conditions: HepG2 Attagene cis-factorial HNF6 reporter transcription; actives raise or lower the signal
# Method in brief: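 Using cis-element reporters in HepG2 liver cells, the assay tracks endogenous factor-driven transcription 24 h post-dosing. Signal comes from 6-FAM-labelled, HpaI-digested RT-PCR fragments, with gain or loss scored against DMSO.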
# [17] = biological target: Paired box protein Pax-6 (Homo sapiens) (UniProt P26367); experiment: ATG_Pax6_CIS: Attagene CIS-FACTORIAL HepG2 Assay for human Paired Box 6 (PAX6) (AID 2282956); conditions: HepG2 CIS-FACTORIAL PAX6 reporter transcription, RNA readout; actives raise or lower the signal
# Method in brief: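 Fluorescent RT-PCR products separated by capillary electrophoresis report PAX6-linked promoter mRNA in HepG2 cells 24 h post-dose. Curves fitted bidirectionally, DMSO as negative control.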
# [18] = ATG_PPRE_CIS: Attagene CIS-FACTORIAL HepG2 Assay for human Peroxisome Proliferator-activated Response Element (PPRE) (AID 2282958); conditions: HepG2 PPRE cis-element reporter, Attagene transcription factor profiling; actives raise or lower the signal
# Method in brief: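 HepG2 cells are transiently transfected with multiplexed cis-promoter reporter units to report endogenous PPAR activity. After 24 h dosing, reporter mRNA is read by RT-PCR and capillary electrophoresis. Fitting is bidirectional against DMSO.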
# [19] = biological target: Bile acid receptor (Homo sapiens) (UniProt Q96RI1); experiment: ATG_IR1_CIS: Attagene CIS-FACTORIAL HepG2 Assay for human Nuclear Receptor Subfamily 1 Group H Member 4 (NR1H4), IR1 submotif (AID 2282946); conditions: IR1 reporter transcription, actives raise or lower the signal
# Method in brief: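 Fluorescence of capillary-separated, HpaI-digested RT-PCR reporter products gave IR1-element mRNA induction in HepG2 cells 24 h after dosing. Endogenous transcription factors drove the cis-regulated reporters; activity was fitted bidirectionally against DMSO.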
# Hypoxia-inducible factor 1-alpha (Homo sapiens), sequence (Q16665 whole entry, looked up): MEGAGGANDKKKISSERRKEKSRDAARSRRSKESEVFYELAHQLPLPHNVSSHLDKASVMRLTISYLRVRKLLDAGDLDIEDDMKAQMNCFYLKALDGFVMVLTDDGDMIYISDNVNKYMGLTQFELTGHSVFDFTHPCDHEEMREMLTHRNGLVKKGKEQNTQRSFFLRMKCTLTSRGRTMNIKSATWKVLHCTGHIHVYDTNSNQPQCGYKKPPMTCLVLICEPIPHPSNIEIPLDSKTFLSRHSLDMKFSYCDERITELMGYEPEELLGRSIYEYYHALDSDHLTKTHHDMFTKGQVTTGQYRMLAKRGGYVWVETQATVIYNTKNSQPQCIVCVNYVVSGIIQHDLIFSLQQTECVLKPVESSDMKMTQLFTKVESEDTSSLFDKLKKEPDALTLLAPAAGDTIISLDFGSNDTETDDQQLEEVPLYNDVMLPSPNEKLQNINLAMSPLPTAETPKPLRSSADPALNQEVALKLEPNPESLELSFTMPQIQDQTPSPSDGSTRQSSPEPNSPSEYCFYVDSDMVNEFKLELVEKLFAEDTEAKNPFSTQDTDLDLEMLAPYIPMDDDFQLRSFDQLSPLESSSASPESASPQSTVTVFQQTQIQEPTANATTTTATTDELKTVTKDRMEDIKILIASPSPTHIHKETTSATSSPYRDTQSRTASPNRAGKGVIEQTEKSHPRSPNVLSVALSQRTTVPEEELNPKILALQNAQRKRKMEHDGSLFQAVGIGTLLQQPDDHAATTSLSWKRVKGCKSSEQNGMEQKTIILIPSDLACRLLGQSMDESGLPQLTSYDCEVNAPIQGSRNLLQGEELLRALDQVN
# Bile acid receptor (Homo sapiens), sequence (Q96RI1 whole entry, looked up): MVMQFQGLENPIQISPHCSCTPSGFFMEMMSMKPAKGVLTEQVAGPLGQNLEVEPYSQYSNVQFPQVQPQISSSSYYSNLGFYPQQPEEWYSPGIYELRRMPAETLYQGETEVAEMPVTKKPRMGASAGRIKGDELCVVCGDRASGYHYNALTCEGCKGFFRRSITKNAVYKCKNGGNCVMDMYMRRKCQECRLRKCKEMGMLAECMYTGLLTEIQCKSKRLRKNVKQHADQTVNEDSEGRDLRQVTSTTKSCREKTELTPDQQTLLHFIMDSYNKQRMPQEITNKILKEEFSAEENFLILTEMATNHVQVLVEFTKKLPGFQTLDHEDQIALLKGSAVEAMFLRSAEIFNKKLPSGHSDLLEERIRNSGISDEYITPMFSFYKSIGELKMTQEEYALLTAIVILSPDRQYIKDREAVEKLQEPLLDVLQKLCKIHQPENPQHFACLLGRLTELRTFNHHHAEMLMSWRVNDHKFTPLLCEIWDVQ
# Transcription factor Sp1 (Homo sapiens), sequence (P08047 whole entry, looked up): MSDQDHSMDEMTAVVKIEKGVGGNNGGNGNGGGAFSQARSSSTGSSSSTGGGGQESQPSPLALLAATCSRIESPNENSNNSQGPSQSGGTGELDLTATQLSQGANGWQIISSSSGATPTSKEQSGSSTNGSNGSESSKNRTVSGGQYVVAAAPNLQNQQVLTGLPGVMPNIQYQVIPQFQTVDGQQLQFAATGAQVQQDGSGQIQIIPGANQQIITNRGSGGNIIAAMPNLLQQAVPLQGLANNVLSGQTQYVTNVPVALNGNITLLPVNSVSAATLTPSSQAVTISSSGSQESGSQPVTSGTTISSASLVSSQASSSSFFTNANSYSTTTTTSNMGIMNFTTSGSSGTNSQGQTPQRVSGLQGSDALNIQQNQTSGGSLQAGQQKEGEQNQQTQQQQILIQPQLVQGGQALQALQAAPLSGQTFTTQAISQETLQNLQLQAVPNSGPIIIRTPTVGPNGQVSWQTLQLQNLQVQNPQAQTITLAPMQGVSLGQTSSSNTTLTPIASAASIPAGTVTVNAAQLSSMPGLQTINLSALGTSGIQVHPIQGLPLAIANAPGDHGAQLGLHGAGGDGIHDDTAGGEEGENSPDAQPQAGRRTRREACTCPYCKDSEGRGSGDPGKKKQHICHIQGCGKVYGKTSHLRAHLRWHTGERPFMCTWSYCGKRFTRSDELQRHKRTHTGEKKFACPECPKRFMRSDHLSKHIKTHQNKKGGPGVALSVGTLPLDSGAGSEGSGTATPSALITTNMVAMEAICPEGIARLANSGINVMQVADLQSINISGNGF
# Paired box protein Pax-6 (Homo sapiens), sequence (P26367 whole entry, looked up): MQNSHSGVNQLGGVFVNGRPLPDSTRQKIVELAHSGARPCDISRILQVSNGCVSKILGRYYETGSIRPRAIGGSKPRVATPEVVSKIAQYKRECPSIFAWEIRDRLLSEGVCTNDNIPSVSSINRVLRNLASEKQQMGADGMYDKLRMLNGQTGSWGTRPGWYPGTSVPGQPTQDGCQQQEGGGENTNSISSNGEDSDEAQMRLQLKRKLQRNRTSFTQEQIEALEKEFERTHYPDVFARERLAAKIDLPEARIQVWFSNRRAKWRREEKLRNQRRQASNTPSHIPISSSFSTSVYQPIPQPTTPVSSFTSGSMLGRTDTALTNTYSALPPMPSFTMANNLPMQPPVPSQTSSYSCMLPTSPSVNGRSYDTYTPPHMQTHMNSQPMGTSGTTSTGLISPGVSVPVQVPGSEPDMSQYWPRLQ
# Signal transducer and activator of transcription 3 (Homo sapiens), sequence (P40763 whole entry, looked up, the tested form may be a part): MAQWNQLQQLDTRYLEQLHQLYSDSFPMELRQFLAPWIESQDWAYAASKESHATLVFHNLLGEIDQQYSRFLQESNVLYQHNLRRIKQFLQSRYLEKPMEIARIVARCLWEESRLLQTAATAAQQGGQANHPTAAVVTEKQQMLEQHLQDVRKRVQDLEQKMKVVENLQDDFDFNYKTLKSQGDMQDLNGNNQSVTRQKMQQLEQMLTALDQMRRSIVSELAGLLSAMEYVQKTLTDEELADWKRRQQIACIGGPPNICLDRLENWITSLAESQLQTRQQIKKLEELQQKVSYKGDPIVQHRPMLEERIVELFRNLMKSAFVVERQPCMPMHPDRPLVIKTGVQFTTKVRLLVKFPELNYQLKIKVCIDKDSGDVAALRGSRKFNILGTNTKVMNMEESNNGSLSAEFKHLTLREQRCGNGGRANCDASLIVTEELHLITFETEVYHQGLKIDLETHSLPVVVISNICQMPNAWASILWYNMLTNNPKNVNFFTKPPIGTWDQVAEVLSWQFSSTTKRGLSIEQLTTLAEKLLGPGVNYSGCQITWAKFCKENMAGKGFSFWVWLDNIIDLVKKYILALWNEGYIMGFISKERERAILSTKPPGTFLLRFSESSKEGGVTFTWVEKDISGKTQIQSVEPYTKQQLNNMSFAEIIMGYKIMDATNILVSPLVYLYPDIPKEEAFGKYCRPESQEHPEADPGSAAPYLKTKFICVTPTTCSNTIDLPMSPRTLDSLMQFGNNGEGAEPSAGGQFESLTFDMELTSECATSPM
# Hepatocyte nuclear factor 6 (Homo sapiens), sequence (Q9UBC0 whole entry, looked up, the tested form may be a part): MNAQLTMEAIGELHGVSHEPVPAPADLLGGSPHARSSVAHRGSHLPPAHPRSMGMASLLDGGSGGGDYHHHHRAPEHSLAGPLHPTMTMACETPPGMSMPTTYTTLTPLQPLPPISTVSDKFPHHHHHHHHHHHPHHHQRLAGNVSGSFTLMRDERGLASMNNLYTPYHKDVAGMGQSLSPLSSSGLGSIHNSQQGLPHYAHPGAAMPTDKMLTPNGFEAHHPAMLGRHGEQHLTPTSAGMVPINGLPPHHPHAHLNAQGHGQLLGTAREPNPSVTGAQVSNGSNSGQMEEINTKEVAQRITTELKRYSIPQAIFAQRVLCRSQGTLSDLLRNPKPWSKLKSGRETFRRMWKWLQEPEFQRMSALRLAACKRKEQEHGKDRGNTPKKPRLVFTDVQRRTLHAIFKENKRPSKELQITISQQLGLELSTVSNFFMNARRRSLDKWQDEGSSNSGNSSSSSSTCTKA
# Heat shock factor protein 1 (Homo sapiens), sequence (Q00613 whole entry, looked up): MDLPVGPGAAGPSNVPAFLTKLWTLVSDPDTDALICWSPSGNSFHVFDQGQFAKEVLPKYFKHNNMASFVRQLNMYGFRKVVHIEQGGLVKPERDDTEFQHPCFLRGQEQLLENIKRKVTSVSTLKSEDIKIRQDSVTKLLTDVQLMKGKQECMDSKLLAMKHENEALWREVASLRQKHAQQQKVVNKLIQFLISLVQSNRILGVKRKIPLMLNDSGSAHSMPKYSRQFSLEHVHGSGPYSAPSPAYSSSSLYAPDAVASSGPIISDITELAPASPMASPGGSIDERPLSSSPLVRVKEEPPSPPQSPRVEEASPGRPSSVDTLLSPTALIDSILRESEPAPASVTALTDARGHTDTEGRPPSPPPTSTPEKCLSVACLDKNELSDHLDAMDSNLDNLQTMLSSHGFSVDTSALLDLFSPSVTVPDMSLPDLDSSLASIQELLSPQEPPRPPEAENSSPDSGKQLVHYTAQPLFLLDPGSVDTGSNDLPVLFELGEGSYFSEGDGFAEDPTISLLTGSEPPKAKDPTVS
compound,measurement,setting,value
Fc1ccc(Br)cc1,outcome,[1],inactive
same,outcome,[2],inactive
same,outcome,[3],inactive
same,outcome,[4],inactive
same,outcome,[5],inactive
same,outcome,[6],inactive
same,outcome,[7],inactive
same,outcome,[8],inactive
same,outcome,[9],inactive
same,outcome,[10],inactive
same,outcome,[11],inactive
same,outcome,[12],inactive
same,outcome,[13],inactive
same,outcome,[14],inactive
same,outcome,[15],inactive
O=S(=O)(O)c1ccc(N=Nc2c(O)ccc3ccccc23)cc1,outcome,[1],inactive
same,outcome,[2],inactive
same,outcome,[3],inactive
same,outcome,[4],inactive
same,AC50,[5],3 µM (active)
same,outcome,[16],inactive
same,outcome,[7],inactive
same,outcome,[8],inactive
same,outcome,[17],inactive
same,AC50,[9],31.6 µM (active)
same,outcome,[18],inactive
same,outcome,[10],inactive
same,outcome,[11],inactive
same,outcome,[13],inactive
same,outcome,[14],inactive
same,outcome,[15],inactive
COC(C=C(C)CCC=C(C)C)OC,outcome,[19],inactive
same,outcome,[1],inactive
same,outcome,[2],inactive
same,outcome,[3],inactive
same,outcome,[4],inactive
same,outcome,[5],inactive
same,outcome,[16],inactive
same,outcome,[6],inactive
same,outcome,[7],inactive
same,AC50,[9],21.7 µM (active)
same,outcome,[18],inactive
same,outcome,[10],inactive
same,outcome,[11],inactive
same,outcome,[12],inactive
same,outcome,[13],inactive
same,outcome,[14],inactive
same,outcome,[15],inactive
NNS(=O)(=O)c1ccc(Oc2ccc(S(=O)(=O)NN)cc2)cc1,outcome,[19],inactive
same,outcome,[2],inactive
same,outcome,[3],inactive
same,outcome,[4],inactive
same,outcome,[5],inactive
same,outcome,[16],inactive
same,outcome,[6],inactive
same,outcome,[7],inactive
same,outcome,[17],inactive
same,outcome,[9],inactive
same,outcome,[18],inactive
same,outcome,[11],inactive
same,outcome,[12],inactive
same,outcome,[13],inactive
same,outcome,[14],inactive
same,outcome,[15],inactive
CCN1CCCC1=O,outcome,[19],inactive
same,outcome,[1],inactive
same,outcome,[2],inactive
same,outcome,[3],inactive
same,outcome,[4],inactive
same,outcome,[5],inactive
same,outcome,[16],inactive
same,outcome,[6],inactive
same,outcome,[7],inactive
same,outcome,[8],inactive
same,outcome,[17],inactive
same,outcome,[9],inactive
same,outcome,[10],inactive
same,outcome,[11],inactive
same,outcome,[12],inactive
same,outcome,[13],inactive
same,outcome,[14],inactive
COC(=O)CC(C)CCC=C(C)C (configuration not stated),outcome,[19],inactive
same,outcome,[1],inactive
same,outcome,[2],inactive
same,outcome,[3],inactive
same,outcome,[4],inactive
same,outcome,[5],inactive
same,outcome,[16],inactive
same,outcome,[6],inactive
same,outcome,[7],inactive
same,outcome,[17],inactive
same,AC50,[9],69.2 µM (active)
same,outcome,[18],inactive
same,outcome,[11],inactive
same,outcome,[13],inactive
same,outcome,[14],inactive
same,outcome,[15],inactive
Nc1ccc(Cl)c(N)c1,outcome,[19],inactive
same,outcome,[2],inactive
same,outcome,[3],inactive
same,outcome,[4],inactive
same,outcome,[5],inactive
same,outcome,[16],inactive
same,outcome,[6],inactive
same,outcome,[7],inactive
same,outcome,[17],inactive
same,outcome,[9],inactive
same,outcome,[18],inactive
same,outcome,[10],inactive
same,outcome,[11],inactive
same,outcome,[12],inactive
same,outcome,[13],inactive
same,outcome,[14],inactive
same,outcome,[15],inactive
CC(C)=CCl,outcome,[19],inactive
same,outcome,[1],inactive
same,outcome,[2],inactive
same,outcome,[3],inactive
same,outcome,[4],inactive
same,outcome,[5],inactive
same,outcome,[16],inactive
same,outcome,[6],inactive
same,outcome,[7],inactive
same,outcome,[8],inactive
same,outcome,[17],inactive
same,outcome,[9],inactive
same,outcome,[10],inactive
same,outcome,[11],inactive
same,outcome,[12],inactive
same,outcome,[13],inactive
same,outcome,[14],inactive
same,outcome,[15],inactive
COC(=O)[C@H](Cc1ccccc1)NC(=O)[C@@H](N)CC(=O)O (H-Asp-Phe-OMe),outcome,[19],inactive
same,outcome,[1],inactive
same,outcome,[2],inactive
same,outcome,[3],inactive
same,outcome,[4],inactive
same,outcome,[5],inactive
same,outcome,[16],inactive
same,outcome,[6],inactive
same,outcome,[7],inactive
same,outcome,[17],inactive
same,outcome,[9],inactive
same,outcome,[18],inactive
same,outcome,[10],inactive
same,outcome,[11],inactive
same,outcome,[12],inactive
same,outcome,[13],inactive
same,outcome,[14],inactive
same,outcome,[15],inactive
C=CC(C)(O)CC/C=C(\C)CC (configuration not stated),outcome,[1],inactive
same,outcome,[2],inactive
same,outcome,[3],inactive
same,outcome,[4],inactive
same,outcome,[5],inactive
same,outcome,[16],inactive
same,outcome,[6],inactive
same,outcome,[7],inactive
same,outcome,[17],inactive
same,AC50,[9],4.25 µM (active)
same,outcome,[18],inactive
same,outcome,[10],inactive
same,outcome,[11],inactive
same,outcome,[12],inactive
same,outcome,[13],inactive
same,outcome,[14],inactive
same,outcome,[15],inactive
